The nature of experiment [1]: Nuclear factor erythroid 2-related factor 2/antioxidant responsive element (Nrf2/ARE) small molecule agonists: qHTS cell viability counter screen in human keratinocytes (AID 1919968; active means well fitted curve in the direction sought with a large enough effect in the repeat runs; an effect the other way counts as inactive or inconclusive; further: nearly all actives have a fitted effect of over 55% in size; further: potency means the concentration at half of the fitted maximal effect). The gist of the method:
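In human HaCaT keratinocytes stably expressing an ARE-driven luciferase, compound exposure lasted 23 h at 37 C under 5% CO2. Viable cells are quantified with a protease-based fluorogenic reagent (CellTiter-Fluor) read 1 h after addition.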
(In general: In qHTS, concentration-response curves come from the screen itself.)

A short description of experiment [2]: Nuclear factor erythroid 2-related factor 2/antioxidant responsive element (Nrf2/ARE) small molecule agonists: luciferase reporter gene qHTS assay in human keratinocytes (AID 1919969). Further: nearly all actives have a fitted effect of over 35% in size. Further: potency means the concentration at half of the fitted maximal effect. A general note: In a reporter assay the amount or activity of a reporter protein is the signal.
In experiment [3] the target is Gonadotropin-releasing hormone receptor (Homo sapiens) (UniProt P30968). The experiment can be described thus: Human gonadotropin-releasing hormone receptor (GnRHR) small molecule agonists, calcium flux assay in GnRHR-HEK293 cells (AID 1920063). Further: nearly all actives have a fitted effect of over 35% in size. The method in brief: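 Intracellular calcium rise is the read-out: engineered human GnRHR HEK293 cells, dye-loaded, are exposed to DMSO-dissolved compounds and fluorescence at Ex/Em 480/540 is tracked for 3 min.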
(A change in cytosolic calcium serves as a functional read-out for many receptors and channels.)

In experiment [4] the target is KiSS-1 receptor (Homo sapiens) (UniProt Q969F8). The experiment can be described thus: Human kisspeptin (KISS1R) small molecule agonists, calcium flux assay in KISS1R-HEK293 cells (AID 1920064; active means well fitted curve in the direction sought with a large enough effect in the repeat runs; an effect the other way counts as inactive or inconclusive). The gist of the method:
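Concentration-response testing used 15 concentrations in triplicate on human KISS1R-expressing HEK293 cells. Calcium-dependent fluorescence (Ex/Em 480/540) was followed kinetically for 3 min after compound transfer.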

Experiment [5] in a line: G protein-coupled receptor (GPCR) small molecule agonists, calcium flux assay: HEK293 wild type cell line counter screen (AID 1920065). The gist of the method: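 Fluorescence intensity signals activation. After overnight (18 h) culture and a 1 h calcium dye load at 37 C, compounds are added by pin tool and the plate read at 480/540 nm for 3 min in 1 s steps.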
Experiment [6] in a line: p53 small molecule agonists, cell-based qHTS assay with human liver microsomes (AID 1963577).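 Further: p53 response element beta-lactamase reporter cells with liver microsomes plus NADPH.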 The method in brief:
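Steps: plate p53RE-bla cells, incubate 5 h at 37 C; add compound in DMSO; add microsomes (0.5 mg/mL final) and NADPH (0.5 mg/mL final); incubate 16 h at 37 C; add LiveBLAzer, 2 h RT; read fluorescence.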

A short description of experiment [7]: p53 small molecule agonists, cell-based qHTS assay with rat liver microsomes (AID 1963578). The method in brief: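 Metabolic activation is supplied by rat liver microsomes with NADPH (each 0.5 mg/mL final). p53RE-bla cells incubate with compound 16 h at 37 C; reporter activity is measured by LiveBLAzer fluorescence.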
Experiment [8] can be described thus: p53 small molecule agonists, cell-based qHTS assay with human liver microsomes: qHTS cell viability counter screen (AID 1963579). Further: nearly all actives have a fitted effect of over 45% in size. The method in brief:
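After the 460/530 nm beta-lactamase read, CellTiter-Glo was added to the same wells and luminescence measured after 30 min at room temperature, giving viability of p53RE-bla cells treated 16 h with compounds plus microsomes and NADPH.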

Experiment [9] in a line: cAMP Responsive Elements (CRE) small molecule antagonists, cell-based qHTS assay (AID 1963591; active means well fitted inhibition curve with a large enough effect in the signal ratio in the repeat runs, not every such curve was filed as active; the % refers to the signal ratio). The method in brief:
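Stimulation used NKH477 at a final 0.25 uM for 3 h in compound-treated CRE-bla HEK293T cells, seeded 18 h beforehand. Reporter activity was measured with LiveBLAzer B/G FRET substrate after 2 h at room temperature.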

Experiment [10] concerns the target Beta-2 adrenergic receptor (Homo sapiens) (UniProt P07550). The experiment can be described thus: Adrenergic beta2 receptor (ADRB2) small molecule antagonists, cell-based qHTS assay (AID 1963592). Further: series mostly up to about 92 µM; nearly all actives have a fitted effect of over 50% in size. The gist of the method: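 Assay format: CHO-ADRB2 cells, 18-20hr seeding at 37C/5% CO2, then compound plus 1nM isoproterenol agonist mix for 0.5hr RT. Homogeneous time-resolved fluorescence cAMP detection after 1hr, expressed as 665/615 nm ratio.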

Experiment [11] has as its target D(2) dopamine receptor (Homo sapiens) (UniProt P14416). The experiment can be described thus: Dopamine D2 receptor (DRD2) small molecule agonists, cell-based qHTS assay (AID 1963594). Further: nearly all actives have a fitted effect of over 35% in size. The method in brief: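 HEK293 cells stably expressing human DRD2, pre-treated with PDE inhibitor Ro20-1724 (0.1 mM final) and compound 10 min at room temperature, then stimulated with NKH477 (200nM […]) for 30 min. cAMP read by HTRF (665/620 nm).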

Experiment [12] has the same target. Description: Dopamine D2 receptor (DRD2) small molecule antagonists, cell-based qHTS assay (AID 1963595; active means well fitted inhibition curve with a large enough effect in the signal ratio in the repeat runs, with a control signal flat; the % refers to the signal ratio). The gist of the method: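 Human DRD2 antagonist qHTS measuring cAMP by HTRF. The cells are exposed to compound for 10 min, then to NKH477 (200 nM) and quinpirole (12 nM) for 30 min at RT, with Ro20-1724 (0.1 mM) present throughout.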
A short description of experiment [13]: p53 small molecule agonists, cell-based qHTS assay (AID 1963582; active means well fitted activation curve with a large enough effect in the signal ratio in the repeat runs, not every such curve was filed as active; the % refers to the signal ratio; further: potency means the concentration at half of the fitted maximal effect). The method in brief:
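After plating, p53RE-bla cells sat 5 h in the incubator; compounds or DMSO vehicle were pinned in; a 16 h incubation at 37 C followed; FRET substrate was added and, 2 h later at RT, fluorescence was measured.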

Experiment [14] can be described thus: cAMP Responsive Elements (CRE) small molecule agonists, cell-based qHTS assay (AID 1963590). The gist of the method: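 Compound exposure lasted 3 h at 37 C/5% CO2 in CRE-bla HEK 293T cells grown in assay medium with 10% dialyzed FBS and 25 mM HEPES. Reporter signal came from LiveBLAzer B/G FRET substrate, 2 h, room temperature.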
Experiment [15] is described as follows: p53 small molecule agonists, cell-based qHTS assay: qHTS cell viability counter screen (AID 1963581). Further: nearly all actives have a fitted effect of over 45% in size. The gist of the method:
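Luminescence from CellTiter-Glo, reflecting ATP content, serves as the cytotoxicity measure; it is taken after the 2 h reporter substrate step in HCT-116 p53RE-bla cells dosed for 16 h at 37 C.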

Experiment [16] has as its target 5-hydroxytryptamine receptor 2A (Homo sapiens) (UniProt P28223). Description: 5-hydroxytryptamine receptor 2A (HTR2A) small molecule agonists, cell-based qHTS assay (AID 1963587). Further: nearly all actives have a fitted effect of over 30% in size. The gist of the method:
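CHO cells stably expressing human HTR2A, plated 18 h, loaded with calcium dye 1 h at 37 C. Agonist mode: compounds added and intracellular calcium fluorescence recorded kinetically for 2 min at 1 sec intervals.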

Experiment [17] deals with Muscarinic acetylcholine receptor M1 (Homo sapiens) (UniProt P11229). Description: Cholinergic receptor muscarinic 1 (CHRM1) small molecule antagonists, cell-based qHTS assay (AID 1963588). Further: nearly all actives have a fitted effect of over 40% in size. The gist of the method:
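Compounds were tested at 15 concentrations in three independent runs. Dye-loaded CHRM1-CHO cells were exposed 5 min at room temperature before stimulation by acetylcholine added at 50nM. Intracellular calcium was read kinetically on FDSS for 3 min.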

Experiment [18] has the same target. The experiment can be described thus: Cholinergic receptor muscarinic 1 (CHRM1) small molecule agonists, cell-based qHTS assay (AID 1963589). Further: nearly all actives have a fitted effect of over 35% in size. The method in brief: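 Fluorescent calcium dye reports M1 activation in stably transfected CHO cells. Compounds, 15 concentrations, added after 1 h dye loading at 37 C; kinetic reading at 1 sec intervals.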
Experiment [19] can be described thus: p53 small molecule agonists, cell-based qHTS assay with rat liver microsomes: qHTS cell viability counter screen (AID 1963580). Further: nearly all actives have a fitted effect of over 45% in size. The method in brief: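 Cytotoxicity counter screen: intracellular ATP measured by CellTiter-Glo luminescence in the same wells as the beta-lactamase reporter read, on HCT-116 p53RE-bla cells exposed 16 h at 37 C to compounds with rat liver microsomes and NADPH, each 0.5 mg/mL final.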

Experiment [20] addresses 5-hydroxytryptamine receptor 2A (Homo sapiens) (UniProt P28223). The experiment can be described thus: 5-hydroxytryptamine receptor 2A (HTR2A) small molecule antagonists, cell-based qHTS assay (AID 1963586). Further: nearly all actives have a fitted effect of over 45% in size. The gist of the method: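 CHO cells stably expressing human HTR2A were plated for 18 h at 37 C, then loaded with calcium dye for 1 h. Compounds were preincubated 5 min at room temperature before DOI (4 nM solution) was added. Kinetic fluorescence was read for 3 min.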

The values below come from PubChem BioAssay (Tox21).

Unmarked numbers belong to inactive results. Records with an inconclusive call do not appear. The source made the active and inactive calls. Unless noted, the call rests on the fitted dose curve.
On the % scale 0 is the no-effect control and ±100 the full control effect.

Muscarinic acetylcholine receptor M1 (Homo sapiens), sequence (P11229 whole entry, looked up): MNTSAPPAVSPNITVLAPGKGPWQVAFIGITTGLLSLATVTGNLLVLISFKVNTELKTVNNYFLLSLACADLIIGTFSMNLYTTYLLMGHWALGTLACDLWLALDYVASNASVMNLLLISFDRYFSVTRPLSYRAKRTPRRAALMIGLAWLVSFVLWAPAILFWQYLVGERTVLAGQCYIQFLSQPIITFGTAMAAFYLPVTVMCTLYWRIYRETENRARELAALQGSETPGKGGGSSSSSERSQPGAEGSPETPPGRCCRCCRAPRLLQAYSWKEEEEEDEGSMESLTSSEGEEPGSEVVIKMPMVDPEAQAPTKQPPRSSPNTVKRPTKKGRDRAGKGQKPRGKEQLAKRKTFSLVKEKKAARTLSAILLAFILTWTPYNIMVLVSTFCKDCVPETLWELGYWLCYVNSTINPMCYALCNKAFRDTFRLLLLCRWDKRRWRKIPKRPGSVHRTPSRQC
Beta-2 adrenergic receptor (Homo sapiens), sequence (P07550 whole entry, looked up): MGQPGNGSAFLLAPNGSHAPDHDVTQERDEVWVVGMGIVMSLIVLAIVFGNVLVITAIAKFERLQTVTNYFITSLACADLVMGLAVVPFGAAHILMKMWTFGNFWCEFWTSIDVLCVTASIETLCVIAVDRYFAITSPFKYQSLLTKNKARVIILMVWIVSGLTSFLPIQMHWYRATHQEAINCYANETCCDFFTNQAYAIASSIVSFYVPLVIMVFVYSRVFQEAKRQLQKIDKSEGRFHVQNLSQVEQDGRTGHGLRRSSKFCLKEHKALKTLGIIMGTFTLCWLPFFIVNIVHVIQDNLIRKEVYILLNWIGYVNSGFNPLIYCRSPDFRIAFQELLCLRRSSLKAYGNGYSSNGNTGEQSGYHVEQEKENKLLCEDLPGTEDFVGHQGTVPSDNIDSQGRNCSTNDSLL
KiSS-1 receptor (Homo sapiens), sequence (Q969F8 whole entry, looked up): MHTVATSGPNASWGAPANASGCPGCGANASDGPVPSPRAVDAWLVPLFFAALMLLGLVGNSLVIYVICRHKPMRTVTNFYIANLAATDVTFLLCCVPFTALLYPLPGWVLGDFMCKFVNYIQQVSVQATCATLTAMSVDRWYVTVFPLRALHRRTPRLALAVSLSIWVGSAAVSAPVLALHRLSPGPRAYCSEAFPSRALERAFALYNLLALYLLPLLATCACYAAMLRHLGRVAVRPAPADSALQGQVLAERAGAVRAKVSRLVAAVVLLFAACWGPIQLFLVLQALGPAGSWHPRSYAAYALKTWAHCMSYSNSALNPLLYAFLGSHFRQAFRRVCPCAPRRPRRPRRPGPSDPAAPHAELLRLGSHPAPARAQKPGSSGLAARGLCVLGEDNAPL
D(2) dopamine receptor (Homo sapiens), sequence (P14416 whole entry, looked up): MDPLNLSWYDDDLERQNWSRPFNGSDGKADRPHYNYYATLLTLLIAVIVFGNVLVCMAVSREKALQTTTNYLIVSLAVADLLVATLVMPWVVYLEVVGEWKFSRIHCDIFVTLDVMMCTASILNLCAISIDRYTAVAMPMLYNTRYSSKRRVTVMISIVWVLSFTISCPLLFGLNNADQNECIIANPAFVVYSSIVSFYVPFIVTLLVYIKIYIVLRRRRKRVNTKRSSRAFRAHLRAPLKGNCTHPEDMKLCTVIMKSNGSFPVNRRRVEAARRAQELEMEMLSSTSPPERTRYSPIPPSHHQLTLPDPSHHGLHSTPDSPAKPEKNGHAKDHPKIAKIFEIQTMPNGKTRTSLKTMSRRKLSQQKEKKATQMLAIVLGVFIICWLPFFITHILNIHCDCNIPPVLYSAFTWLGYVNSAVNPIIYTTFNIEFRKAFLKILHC
Gonadotropin-releasing hormone receptor (Homo sapiens), sequence (P30968 whole entry, looked up): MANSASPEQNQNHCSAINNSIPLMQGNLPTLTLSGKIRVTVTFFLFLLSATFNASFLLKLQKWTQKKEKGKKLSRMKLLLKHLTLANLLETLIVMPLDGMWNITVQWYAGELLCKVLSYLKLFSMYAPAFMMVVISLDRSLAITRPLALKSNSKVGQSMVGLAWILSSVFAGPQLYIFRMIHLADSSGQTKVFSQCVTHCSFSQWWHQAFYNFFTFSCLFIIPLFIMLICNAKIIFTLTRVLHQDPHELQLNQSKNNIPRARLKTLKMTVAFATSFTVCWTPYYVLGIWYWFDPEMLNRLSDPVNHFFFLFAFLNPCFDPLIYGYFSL
5-hydroxytryptamine receptor 2A (Homo sapiens), sequence (P28223 whole entry, looked up): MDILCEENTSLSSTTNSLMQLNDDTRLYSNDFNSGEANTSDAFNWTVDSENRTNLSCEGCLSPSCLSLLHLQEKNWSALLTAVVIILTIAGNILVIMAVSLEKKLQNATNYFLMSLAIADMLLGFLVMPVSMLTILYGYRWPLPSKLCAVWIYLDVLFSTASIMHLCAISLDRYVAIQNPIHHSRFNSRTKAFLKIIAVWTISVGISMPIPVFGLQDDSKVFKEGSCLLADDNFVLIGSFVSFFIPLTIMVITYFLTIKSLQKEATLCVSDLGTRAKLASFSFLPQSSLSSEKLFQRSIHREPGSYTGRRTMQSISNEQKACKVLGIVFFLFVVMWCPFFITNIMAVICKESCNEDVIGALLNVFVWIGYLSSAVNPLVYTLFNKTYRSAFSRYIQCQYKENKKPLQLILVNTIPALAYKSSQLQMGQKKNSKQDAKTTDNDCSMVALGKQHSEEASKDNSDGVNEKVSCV

With `CC1=C(/C=C/C(C)=C/C=C/C(C)=C\C(=O)O)C(C)(C)CCC1`, the Potency result in [1], in experiment [3], in experiment [6], in experiment [7], in [8] and in experiment [9] was “inactive” each time. The Potency entry in [10], in [11] and in experiment [12] was “inactive” each time. Moreover, the Potency in [2] was 68.8 µM (active). Also, the result in experiment [4] and in experiment [5] was inactive.

`Nc1ccn([C@@H]2O[C@H](CO)[C@@H](O)C2(F)F)c(=O)n1`: the Potency result in experiment [1], in [2], in [3], in [6], in [7] and in experiment [8] was “inactive” in each case. The Potency entry in experiment [14], in experiment [9] and in [12] was “inactive” throughout. Moreover, the outcome in experiment [4] and in [5] was inactive. The Potency in experiment [13] was 0.199 µM (active).

As for `O=C=Nc1cccc(C(F)(F)F)c1`, the Potency entry in experiment [1], in [2], in experiment [3], in experiment [6], in [7] and in experiment [8] was “inactive” throughout. Also, the Potency entry in experiment [15], in experiment [16], in experiment [17], in experiment [18], in experiment [14] and in experiment [9] was “inactive” in each case. Besides, the Potency entry in [10] and in experiment [11] was “inactive” each time. The outcome in experiment [4] and in experiment [5] was inactive.

On to `O=C(CCCCCCCCC#CI)Oc1ccccc1`, for which the Potency result in experiment [1], in experiment [2], in experiment [3], in experiment [6], in experiment [7] and in [19] was “inactive” in each case. The Potency result in [15], in experiment [13], in experiment [20], in experiment [16], in experiment [17] and in experiment [18] was “inactive” throughout. In addition, the Potency result in experiment [9], in experiment [10], in experiment [11] and in experiment [12] was “inactive” each time. Further, the result in experiment [4] and in experiment [5] was inactive.

In the case of `Oc1cn2c(n1)Nc1ccc(Cl)c(Cl)c1C2`, the figures for the activity change, negative = cytotoxicity in experiment [1], in experiment [19] and in [15] were -5.95% [at 19 µM], -5.66% [at 13.5 µM] and -7.7% [at 13.5 µM], respectively. For the same compound, the activity, positive = activation in [2] was -4.99% [at 19 µM]. The activity change in experiment [3] was -1.21% [at 11.8 µM, active compounds read high]. In addition, the activation in experiment [4] is 1.57% [at 15.8 µM]; in experiment [5], 0.199% [at 11.8 µM]; in [6] it was -4.43% [at 13.5 µM]; in [7] it was -0.253% [at 13.6 µM]; in experiment [13], 2.32% [at 13.5 µM]; in [16], 4.55% [at 15.9 µM]. Moreover, the activation in [18] was -0.629% [at 15.8 µM]; in [11], 1.31% [at 19 µM]. Moreover, the activity, negative = inhibition in experiment [20] was 4.4% [at 12.7 µM]. Moreover, the activity change, negative = inhibition is 8.99% [at 19 µM] in experiment [10] and -3.31% [at 18.9 µM] in [12].

Consider `CCN(CC)c1ccc(N)cc1`, for which the results for the Potency in experiment [1] and in experiment [2] were 22.3 µM (active) and 31.5 µM (active), respectively. For the same compound, the Potency entry in experiment [3], in experiment [6], in experiment [7], in experiment [19], in experiment [15] and in [13] was “inactive” each time. The Potency result in experiment [20], in [16], in [17], in experiment [18] and in experiment [10] was “inactive” throughout. Besides, the outcome in experiment [4] and in [5] was inactive.

As to `O=C(O)c1ccc2c(c1)nc(C(=O)NC1CCN(C3CC3)CC1)n2Cc1cc(-c2ccc(Cl)s2)on1`, the activity change, negative = cytotoxicity in [1] is 2.24% [at 19 µM]; in experiment [19] it was 1.71% [at 13.5 µM]; in experiment [15], 10.9% [at 13.5 µM]. Also, the activity, positive = activation in experiment [2] is 2.61% [at 19 µM]. In addition, the activity change in [3] was -0.0073% [at 11.8 µM, active compounds read high]. In addition, the activation in experiment [4] was -0.617% [at 15.8 µM]; in experiment [5], 0.0965% [at 11.8 µM]; in experiment [6], -1.92% [at 13.5 µM]; in experiment [7], -2.62% [at 13.6 µM]; in [13], -1.36% [at 13.5 µM]; in experiment [18] it was -0.218% [at 15.8 µM]. Moreover, the activation in experiment [11] was 23% [at 19 µM]. The activity, negative = inhibition in experiment [20] was -29.3% [at 12.7 µM]. Moreover, the activity change, negative = inhibition was -20.8% [at 19 µM] in experiment [10] and -5.22% [at 18.9 µM] in experiment [12].
